Screens deposited in PubChem BioAssay by several laboratories.
This is a sample that favours compounds with a hit; in the whole collection about 1.8% have one here.
NLRP3 yeast inh = blocks the NALP3 inflammasome reconstituted in yeast | inhibition, % at 10 µM | 330,000 tested, 0.39% active | Yeast reconstituted NLRP3/ASC/caspase-1, beta-gal luminescence, 24 h | AID 2825;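 active = inhibition of 50% or more; inactive = inhibition below 50%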;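 note: plate controls were induced DMSO wells for no effect and uninduced yeast grown without galactose for full effect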
PolyA inh = yeast polyadenylation inhibition; S. cerevisiae SKY197-pL101 polyadenylation reporter, beta-gal luminescence; efflux-impaired pdr1/pdr3 knockout yeast; score 100 = 6 SD above DMSO; activity score, % at 12 µM; 300,000 tested, 0.02% active; AID 1875;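 active = lowest replicate activity score at least 50, where 100 means six control SD above control mean; inconclusive = lowest score under 50 but half or more replicates reach 50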;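 note: yeast exposed to compound for 9 h at 30 °C; higher score means more reporter readthrough which indicates perturbed polyadenylation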
NALP1 yeast inh = NALP1 inhibition. S. cerevisiae NALP1/ASC/caspase-1 growth, X-gal OD620, 72 h. inhibition, % at 10 µM. 280,000 tested, 0.61% active. AID 2071; in the data active = inhibition mostly above about 24%, no sharp cut-off; inactive = mostly below about 32%
Mot1-301 SUMO = SUMOylation pathway inhibition by Mot1-301 growth rescue | S. cerevisiae Mot1-301 growth rescue, ATP luminescence, 38.5C; percent above DMSO median, 100 means doubled | growth rescue, % at 18.8 µM | 320,000 tested, 1% active;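 active = every valid replicate shows activation above 250% relative to neutral control wells; inactive = the rest, any valid replicate at or below 250%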;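 note: OY570 slx delta 5 strain wells were the positive control but not used for scaling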
* hit, by the source's call; i = inactive; ? = inconclusive; · = no result given.

SMILES	NLRP3 yeast inh	PolyA inh	NALP1 yeast inh	Mot1-301 SUMO
Cc1cc(=O)oc2cc(OCC(=O)N3CCCC(C)C3)ccc12 (stereo unspecified)	14	-17	18	-2
Cc1c2c(nc3ccccc13)CCC(C)C2 (stereo unspecified)	23	0	36*	184
CC(C)CC(=O)Nc1ccc(C(=O)COC(=O)C2=COCCO2)cc1	-2	?	·	-7
COCCN1C(=O)c2ccc(C(=O)Nc3nccs3)cc2C1=O	17	-13	10	23
Cc1sc2nc(CSc3nc4ccccc4s3)[nH]c(=O)c2c1C	5	14	36*	14
NC(=O)COc1ccc(/C=N/NS(=O)(=O)c2ccccc2)cc1	2	2	40*	4
O=S(=O)(c1ccc(S(=O)(=O)N2CCN(C/C=C/c3ccccc3)CC2)cc1)N1CCCC1	22	-26	19	295*
COc1ccc(C(=O)COc2ccc3ccc(=O)oc3c2)c(OC)c1	22	2	24	1
O=C(Cn1c(-c2ccccc2)noc1=O)Nc1ccc(N2CCCCCC2)cc1	6	-7	36*	0
COc1ccc(NC(=O)Cn2cnc3c(cnn3C(C)(C)C)c2=O)cc1OC	-7	6	31*	·
CC1CN(CCOc2ccc(Cl)cc2Cl)CC(C)O1 (stereo unspecified)	4	-12	24	272*
Cc1ccc(C(=O)OCC(=O)NC(C)C)cc1S(=O)(=O)N1CCOCC1	10	7	24*	-25
COc1ccc(C2CC(=O)C(C=NCCCO)=C(O)C2)cc1 (stereo unspecified)	3	8	5	172
CC(C)CN(C(=O)CSc1nncs1)c1c(N)n(CC(C)C)c(=O)[nH]c1=O	6	0	45*	8
Cc1nn(C)cc1CNC(=O)Nc1ccc(Br)cc1Cl	11	8	-7	14
CCNC(=S)N/N=C(\C)c1cc2ccccc2o1	4	-13	24	32
O=C(N/N=C/C(Br)=C\c1ccccc1)c1cccs1	41	-1	30	299*
COc1cc(/C=N/Nc2nc(Nc3ccc(C)cc3)nc(-n3nc(C)cc3C)n2)cc(OC)c1OC	-2	7	42*	5
COc1ccc(NC2CCCN(C(=O)CCc3cccc(F)c3)C2)cc1 (stereo unspecified)	12	-6	-18	-5
O=C(Cn1cnc2c(nnn2Cc2ccccc2F)c1=O)OCc1ccccc1	-5	7	26*	1
Cc1cc(C)c(C)c(OCCN2CC(C)OC(C)C2)c1 (stereo unspecified)	26	3	4	17
CCCCCCCCC[n+]1cccc2c3ccccc3ccc21	37	-9	25	25
CCC(=O)Nc1ccc(C(=O)CN2C(=O)NC3(CCOc4ccccc43)C2=O)cc1 (stereo unspecified)	15	·	·	-4
CCCCCCCCC(=O)NNC(=O)c1c(O)c2ccccc2n(CCC)c1=O	6	45	9	312*
O=C(/C=C/Nc1ccccc1F)c1cccs1	25	5	57*	-17
SMILES	NLRP3 yeast inh	PolyA inh	NALP1 yeast inh	Mot1-301 SUMO
CCN(CC)P(=O)(c1ccccc1)c1c(C)nc2ccccn12 (stereo unspecified)	10	5	6	276*
CCN1/C(=C/c2ccc3cc(C)ccc3[n+]2CC)Sc2cc(C)ccc21	·	·	35*	·
O=C(CN1CCN(Cc2ccc(F)cc2)CC1)NCCc1ccccc1	13	-2	8	-5
CCCCCC(=O)Nc1cc(S(=O)(=O)N2CCOCC2)ccc1N1CCCC1	8	2	0	4
CCOC(=O)c1cccc(NS(=O)(=O)Cc2ccccc2)c1	10	9	44*	9
O=C(NCCc1ccccc1)C1CCCN1C(=O)NCc1ccccc1 (stereo unspecified)	4	5	6	-19
Cc1c(Cl)cnc(NC(=O)COC(=O)/C=C/c2ccco2)c1Cl	15	·	·	·
O=S(=O)(CC(CN1CCCCC1)N1CCCCC1)c1ccc2ccccc2c1 (stereo unspecified)	·	2	55*	·
CCOC(=O)CN(C)C(=O)CCc1nnc(-c2ccsc2)o1	21	15	-7	611*
COC(=O)[C@@H]1C[C@H]2CC[C@H](O)C[C@H]2N1Cc1ccccc1OS(=O)(=O)c1ccc(C)cc1	-3	-5	·	-3
CC1CCC(C(=O)NC(C(=O)NCc2ccccn2)C(C)C)CC1 (stereo unspecified)	-20	3	-4	344*
CCOc1ccc(C(=O)Nc2cccc([N+](=O)[O-])c2)cc1Br	17	-10	14	7
CC(C)c1ccc(/C=C/C(=O)Nc2ccc(CN3CCOCC3)cc2)cc1	25	-54	40*	37
COc1cc(C=O)ccc1Oc1nc(Nc2ccc(F)cc2F)nc(N2CCOCC2)n1	9	10	-1	334*
CCCNS(=O)(=O)c1ccc(C(=O)NCC2CCCO2)cc1 (stereo unspecified)	12	-3	2	69
CC(C)CNC(=O)c1nc(-c2ccccc2)n(-c2ccccc2)n1	-2	-8	7	-7
CN1CCS/C1=C/C=C1\SC(=S)N(CC(=O)O)C1=O	21	-30	-20	1
CCOC(=O)c1cnc2c(C(=O)OCC)cnn2c1N	9	0	38*	7
COc1ccccc1C1(CC(=O)N2CCOCC2)CCOC(C(C)C)C1 (stereo unspecified)	-10	-5	-6	570*
COc1ccc(-c2nnc(SCC(=O)NC3CC3)o2)c(OC)c1	18	·	·	·
Cc1cc(S(=O)(=O)N2CCCCC2CCNC(=O)C(=O)NCc2cccnc2)ccc1F (stereo unspecified)	-2	-1	·	-2
COc1cccc(C2(O)CC(C(F)(F)F)=NN2C(=O)c2ccccn2)c1 (stereo unspecified)	13	-18	4	-13
O=C(N1CCN(c2ccccn2)CC1)C(Cl)(Cl)Cl	24	-16	55*	-35
Cc1ccnc(NS(=O)(=O)c2ccc(NS(=O)(=O)c3ccc([N+](=O)[O-])cc3)cc2)n1	13	-3	20	221
CC(=O)c1ccc(NC(=O)C(C)OC(=O)C(C)Oc2cccc(C)c2)cc1 (stereo unspecified)	8	-10	27	26
SMILES	NLRP3 yeast inh	PolyA inh	NALP1 yeast inh	Mot1-301 SUMO
O=C1C=C(c2ccccc2)OC(=O)C1C(=O)c1ccccc1 (stereo unspecified)	13	121*	9	14
CCCCn1c(N)c(N(CCOC)C(=O)c2ccc(S(=O)(=O)N(CC)c3ccccc3)cc2)c(=O)[nH]c1=O	19	-7	·	-17
CCOC(=O)c1[nH]c2ccc(F)cc2c1N=C(C)N(CC)CC	18	15	5	-2
CSc1ccc(/C=C/C(=O)c2ccc(NC(C)=O)cc2)cc1	22	3	53*	-9
CCn1c(SCC(=O)N2CCOCC2)nnc1-c1ccco1	25	15	10	-16
Cc1ccccc1NC(=O)Cn1nc(C)c2ccccc2c1=O	-5	-6	23	11
CCC(C)C1=CC(=Nc2c(C)n(C)n(-c3ccccc3)c2=O)C=C(C(C)CC)C1=O (stereo unspecified)	25	-28	-17	525
O=C(Nc1ccc(C2=NCCN2)cc1)c1ccc(C(=O)Nc2ccc(C3=NCCN3)cc2)c([N+](=O)[O-])c1	19	-65	35*	-21
CC(NC(=O)c1ccco1)C(=O)N1CCc2ccccc2C1 (stereo unspecified)	13	8	43*	-22
O=C(N/N=C\c1coc2ccccc2c1=O)c1ccco1	15	9	6	461*
CN1CCN(C(=O)C2=C[C@@H](C3CCCCC3)C[C@@H](OCc3ccc(CO)cc3)O2)CC1	11	20	24*	-13
